In all, about 33,000 sequences were measured (“E-score (-0.5 to 0.5)”: median about -0.011, highest 2% from about 0.28 on). For the sample, the highest values were picked, then their nearest neighbours and some sequences at random.
biological target: T1, Gcr1 (UniProt P07261); assay: PBM E-score (8-mer binding enrichment) (E-score (-0.5 to 0.5)); higher = stronger / more preferred TF binding; conditions: protein concentration: 100 nM; construct: GST-full length
T1 sequence: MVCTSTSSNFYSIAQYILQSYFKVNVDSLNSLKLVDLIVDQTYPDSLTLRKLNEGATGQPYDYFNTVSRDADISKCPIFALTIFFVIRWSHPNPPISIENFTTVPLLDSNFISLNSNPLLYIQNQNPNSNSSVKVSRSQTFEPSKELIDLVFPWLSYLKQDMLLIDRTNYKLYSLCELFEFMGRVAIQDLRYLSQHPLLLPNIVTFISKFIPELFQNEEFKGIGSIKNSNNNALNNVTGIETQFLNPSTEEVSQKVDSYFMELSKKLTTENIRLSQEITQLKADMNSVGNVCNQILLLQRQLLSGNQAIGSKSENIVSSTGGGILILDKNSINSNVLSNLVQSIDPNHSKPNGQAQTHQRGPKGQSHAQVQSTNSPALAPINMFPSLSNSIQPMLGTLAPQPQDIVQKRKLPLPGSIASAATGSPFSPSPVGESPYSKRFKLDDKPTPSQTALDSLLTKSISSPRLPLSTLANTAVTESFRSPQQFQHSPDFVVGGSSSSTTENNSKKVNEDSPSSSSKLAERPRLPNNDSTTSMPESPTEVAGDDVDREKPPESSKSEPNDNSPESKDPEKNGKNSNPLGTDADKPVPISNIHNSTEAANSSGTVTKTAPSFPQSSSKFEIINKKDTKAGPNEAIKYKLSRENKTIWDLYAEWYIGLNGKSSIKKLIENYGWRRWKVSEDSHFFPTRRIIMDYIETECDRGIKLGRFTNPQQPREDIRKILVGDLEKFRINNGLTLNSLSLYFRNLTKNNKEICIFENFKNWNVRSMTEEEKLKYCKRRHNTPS
Method in brief: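 GST-tagged yeast TFs (full-length or DNA-binding domain) were made by PURExpress in vitro transcription/translation and applied at about 100-200 nM to universal all-10-mer Agilent arrays. The arrays were made double-stranded by primer extension, on fresh or once-stripped slides. Bound protein was detected with fluorescent anti-GST, and scans were normalised with masliner. Each ungapped eight-base word, pooled with its reverse complement, received an E-score (modified Wilcoxon-Mann-Whitney statistic) from the Universal PBM Analysis Suite.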

| Sequence | PBM E-score |
| --- | --- |
| AATGGAAG | 0.27 |
| CGCTGAGC | 0.0119 |
| AGGTTTTC | 0.0618 |
| CGTATCTC | 0.0698 |
| ACATACTG | 0.0904 |
| GCGAGCGC | -0.0888 |
| AACAGGAT | 0.318 |
| ATCCACTC | 0.318 |
| GCACCTGA | 0.0656 |
| GCGGCACC | 0.324 |
| AACTTCGG | -0.0312 |
| CGGCATAC | -0.113 |
| CCGGCAGA | 0.0729 |
| ACCCGCTC | -0.0223 |
| CTTATAAG | -0.0238 |
| AGAGGATC | 0.024 |
| CGTAGAAG | 0.275 |
| AAGATTCC | 0.271 |
| ACCTGCCT | -0.218 |
| CAGTGAGG | -0.176 |
| ACCTATAT | 0.194 |
| AACAATCC | -0.0423 |
| AGCGTCAA | 0.0252 |
| AGCAGCCC | 0.2 |
| CCCTGTAG | 0.107 |

| Sequence | PBM E-score |
| --- | --- |
| CTACTATA | 0.282 |
| ATAGAGGA | 0.346 |
| AAATCCCA | 0.107 |
| ACTTCTTA | 0.104 |
| CTCTGCAC | -0.0576 |
| GGCAACCA | 0.374 |
| AGTAGCAC | 0.287 |
| CCAGATAA | 0.0427 |
| CTAGCTTC | 0.316 |
| AGTTGGAA | 0.187 |
| AAAGTGGT | 0.167 |
| GCGTCCAC | 0.339 |
| CACTCCCG | -0.134 |
| ACAAGCTA | -0.0171 |
| AACTGTAC | -0.166 |
| GCGCTTAC | -0.17 |
| AGGGAAAT | -0.173 |
| CCCATCAC | -0.136 |
| GCCGGCGC | 0.0181 |
| CGGAGCCA | 0.282 |
| GCATCAAC | 0.15 |
| GCATCCAC | 0.452 |
| AAATCAAA | 0.0655 |
| AGGCACCA | 0.136 |
| CGGAACCG | 0.18 |

| Sequence | PBM E-score |
| --- | --- |
| CAAGCTAC | 0.108 |
| CGGAGCAG | 0.0182 |
| AGCATCTG | 0.115 |
| CGGCTGCA | 0.0568 |
| GGGGACCA | 0.194 |
| AAAGTGGA | 0.24 |
| CGCATAAA | 0.0544 |
| ATACAGGA | 0.308 |
| AATAGGCG | 0.168 |
| AAAAGTGA | 0.0915 |
| ACCAATAA | 0.0976 |
| ACTGGGTC | -0.0289 |
| GATGCTGA | 0.312 |
| AAACTGGT | 0.178 |
| GGCTCGCA | -0.137 |
| ATTCAGCC | 0.0229 |
| AAGTCTCG | -0.336 |
| CGGTCGAG | 0.0179 |
| TCAGCTAA | -0.225 |
| TAGAAACA | 0.112 |
| CGAGCCCA | -0.119 |
| GATGCTAC | 0.338 |
| ACCCTCCG | -0.333 |
| AATACCGA | 0.0609 |
| ATACGAAG | 0.293 |

| Sequence | PBM E-score |
| --- | --- |
| AAAGCTCC | -0.0149 |
| TATTAAAA | 0.243 |
| AGTCAGCG | 0.0668 |
| AAAGGAAG | 0.361 |
| CGCAACCG | 0.24 |
| ATTCCTGA | 0.299 |
| CGAGAGGA | -0.113 |
| CACTGTAG | -0.115 |
| GGGTGGAA | -0.113 |
| ATGGCTTG | -0.236 |
| ATTGGATC | 0.193 |
| AGACGCTA | 0.293 |
| AAGTGGAG | 0.141 |
| ATGGATCA | -0.201 |
| GGGACCCA | 0.303 |
| CCGATTCA | -0.00017 |
| CCGGAAGA | 0.043 |
| AAGCAAAA | -0.075 |
| ATGTTCCG | -0.119 |
| AGATCCCC | 0.156 |
| CCCACTCC | 0.0066 |
| CGGGCGTA | -0.097 |
| CAGAAGCC | 0.306 |
| CCGCATCC | 0.31 |
| AAGTGGTG | 0.281 |

| Sequence | PBM E-score |
| --- | --- |
| GAGATGCC | 0.158 |
| ATTACAGC | -0.134 |
| CGTAAGAG | -0.199 |
| CGTGCCGA | -0.0978 |
| ATTGAAGA | 0.0516 |
| ACATCCTA | 0.166 |
| CACAAGGC | -0.161 |
| AGGCTCGC | -0.213 |
| AGGCGTCC | 0.387 |
| GCAGCCAC | 0.383 |
| AAATTTTG | 0.088 |
| ATGCTGGA | 0.0516 |
| CTAGACCC | -0.0797 |
| AATTCCCC | 0.0615 |
| CGGGCACG | 0.107 |
| CGCTTTCC | -0.0681 |
| TCGCACCA | 0.0244 |
| CTGGAAAA | -0.00671 |
| GGACAACA | -0.253 |
| CGGCAGCC | 0.382 |
| TACCCGGA | -0.0492 |
| ACAAGATA | 0.102 |
| AATACTGT | 0.0108 |
| GCAAAGAA | 0.00261 |
| CGACCGAC | 0.0935 |

| Sequence | PBM E-score |
| --- | --- |
| GATGCCGA | 0.335 |
| CGGATTGA | -0.116 |
| AGGCTGCA | -0.0233 |
| AGGCACCC | 0.284 |
| GTGCACTA | -0.146 |
| GGCTCCCA | 0.348 |
| GCTTTGGA | 0.0838 |
| ATTCCTGC | 0.048 |
| ACTCACCC | -0.126 |
| CCCACAAA | 0.305 |
| TGATCCCA | 0.065 |
| GTCAGGAA | 0.104 |
| CGGGATTA | -0.0698 |
| ATGGTGCC | 0.227 |
| ACGGTGTC | -0.168 |
| AAGCGATC | -0.135 |
| AACCAAGG | -0.00121 |
| GGCCTCCA | 0.172 |
| CGGGTGCA | 0.0724 |
| ATTACTGG | 0.362 |
| AAAAGTAG | 0.295 |
| CTCTTTAA | -0.101 |
| AAGGTTCA | -0.179 |
| CCTGTATC | 0.324 |
| AGTCGAGC | -0.0406 |

| Sequence | PBM E-score |
| --- | --- |
| GCGTCCAA | 0.372 |
| AGTGGACC | -0.0505 |
| GGGCGCAC | -0.138 |
| AATACCAC | 0.097 |
| CGAGTAGC | -0.018 |
| GCTTTCTA | -0.196 |
| TAGCTGCA | -0.0344 |
| GTAGTGTA | -0.0351 |
| AGGGAATA | 0.0244 |
| GAAGCTGA | 0.322 |
| ACTGCACA | -0.211 |
| ATGGAATC | 0.29 |
| AAGAGGAA | 0.285 |
| CGACTGGC | -0.241 |
| CCTTCTAC | 0.0671 |
| GGGGACCC | 0.291 |
| ATGGGTGG | -0.0217 |
| GAGTCCAC | 0.257 |
| CGCTTCAG | 0.0898 |
| AAAAGTAA | 0.157 |
| ACGTCCAC | 0.104 |
| CCTTTTCA | -0.164 |
| CAGCACCA | 0.277 |
| AATGAGTA | 0.143 |
| ACATCGAC | -0.154 |

| Sequence | PBM E-score |
| --- | --- |
| AAGAAGAC | 0.0399 |
| AGATCAGA | -0.0273 |
| GGCGGGGA | 0.304 |
| AGCGTCTA | 0.307 |
| ACTACTCC | 0.0438 |
| CCGGCTTA | -0.0254 |
| CAGCCACG | 0.12 |
| GGCACCTA | 0.281 |
| CCAGCTGC | 0.218 |
| CATTCCTA | -0.0304 |
| ACTATAGA | 0.0257 |
| GCATCTCA | 0.139 |
| GAGGACGA | -0.0483 |
| AAGGCCTT | -0.343 |
| GACTTCCC | 0.127 |
| ATCGTGGC | -0.103 |
| CTATCCCA | -0.0348 |
| ATGGAATG | -0.00503 |
| ATACCAAC | -0.00844 |
| GGCGCCGA | 0.286 |
| GTGGTAGA | -0.166 |
| ACGCTGAT | -0.0742 |
| AAATCGTT | -0.0365 |
| GCAGCAGA | -0.135 |
| CTAACCAG | 0.0668 |

| Sequence | PBM E-score |
| --- | --- |
| CGCTTCGA | -0.0778 |
| ATCGGGTA | -0.136 |
| CCATACTA | 0.0399 |
| ACTCTTCC | -0.211 |
| ATCCAAAA | 0.282 |
| ATAGAAGC | 0.315 |
| AAATGGAA | 0.239 |
| CCATCCCA | -0.053 |
| AACATCCA | 0.193 |
| GCCACAAA | 0.0996 |
| AGCAGGAC | -0.0439 |
| CGACGCGC | 0.0401 |
| ACCTATCC | 0.0168 |
| AAATCTGG | 0.292 |
| AAGAAGAT | 0.338 |
| GAAGCGTC | 0.268 |
| GGGAACCC | 0.336 |
| ACATATCA | 0.129 |
| CGATGCCC | 0.0343 |

Source: the supplement of paper PMC3334620
